Rab9 prom act = activators of Rab9 promoter | Huh7 Rab9 promoter-luciferase reporter, luminescence, 24 h | Potency, µM (doses to about 9.22 µM), without a hit: top-dose activation, negative = inhibition, hits mostly activators | actives 2.8% (n = 320,000); also: % of control where 0% means no effect; nearly all actives have a fitted effect of over 60% in size
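Cell-based reporter: Huh7 stable for Rab9 promoter-driven luciferase, plated in reduced-serum medium with 10% FBS at 1500 cells/well, compound-treated 24 h at 37 °C, luminescence read after 10 min reagent.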
NPC1 prom act = activates the NPC1 promoter; actives 2.4% (n = 320,000); Potency, µM (titrated, usually from 9.22 µM), for the others: at the top dose activation, actives largely listed as activators; Huh7 NPC1 promoter luciferase reporter, 24 h; also: % of control where 0% means no effect; nearly all actives have a fitted effect of over 60% in size
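Cells: Huh7 expressing luciferase under the NPC1 promoter, 1500/well. Seeded 2 h, compound added, incubated 24 h at 37 °C. Luciferase reagent, 10 min ambient, then luminescence.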
SMN2 splice enh = increases expression of the SMN2 splice variant; HEK293 SMN2-luciferase splicing reporter, luminescence, 30-36 h; Potency, µM (series often up to 46.1 µM), for the others: top-dose activity change, positive = activation, usual class: activators; actives 2.8% (n = 210,000); also: % of control where 0% means no effect; nearly all actives have a fitted effect of over 55% in size
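HEK293 cells carry an SMN2 minigene-luciferase reporter in which exon 7 inclusion puts luciferase in frame. Cells were seeded at 2000 cells/well, attached for 10-12 hours, then exposed to compounds for 30-36 hours at 37C before ONE-Glo luminescence.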
FLuc modulator = inhibits or activates purified firefly luciferase, miR-21 counter-screen | P08659 | purified FLuc, Km substrates, luminescence inhibition | Potency, µM (series often up to 57.5 µM), without a hit: at the highest dose activity change, negative = inhibition, hits mostly inhibitors | actives 6.9% (n = 360,000);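 also: plate controls were vehicle for no effect and reference inhibitor for full effect; nearly all actives have a fitted effect of over 55% in size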
Target sequence (P08659 whole entry, looked up): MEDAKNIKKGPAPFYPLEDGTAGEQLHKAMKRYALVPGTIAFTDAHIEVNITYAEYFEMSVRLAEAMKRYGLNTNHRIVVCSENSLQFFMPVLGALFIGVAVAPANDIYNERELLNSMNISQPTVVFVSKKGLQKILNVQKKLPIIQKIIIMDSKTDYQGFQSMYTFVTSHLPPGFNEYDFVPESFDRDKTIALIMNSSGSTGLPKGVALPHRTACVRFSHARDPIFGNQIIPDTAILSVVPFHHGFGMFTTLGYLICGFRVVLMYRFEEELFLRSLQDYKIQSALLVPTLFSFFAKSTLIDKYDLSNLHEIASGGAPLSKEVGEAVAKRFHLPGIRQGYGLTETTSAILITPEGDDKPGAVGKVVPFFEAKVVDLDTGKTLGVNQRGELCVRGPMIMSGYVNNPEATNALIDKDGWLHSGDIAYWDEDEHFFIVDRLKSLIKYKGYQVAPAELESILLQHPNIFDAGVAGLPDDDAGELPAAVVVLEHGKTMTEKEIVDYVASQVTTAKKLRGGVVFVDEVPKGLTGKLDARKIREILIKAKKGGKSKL
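Purified P. pyralis luciferase (10nM final) with 10uM D-luciferin and 10uM ATP (Km levels) in 50mM Tris acetate pH 7.5, 10mM Mg acetate, 0.01% Tween-20, 0.05% BSA; qHTS 6-point titration, ~60 µM downward; luminescence read.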
ELG1 genotoxic = induces genotoxicity in HEK293T cells with luciferase-tagged ELG1. HEK293T ELG1-luciferase reporter, luminescence, 16 h. Potency, µM (highest dose often 46 µM), for the others: top-dose activity change, positive = activation, actives largely listed as activators. actives 1.3% (n = 330,000); also: % of control where 0% means no effect; nearly all actives have a fitted effect of over 60% in size
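After overnight (16 hr) compound treatment at 37 °C, ELG1-luciferase HEK293T cells were lysed with ONE-Glo; luminescence quantified 30 min later at room temperature.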
Luc counter = counter-screen: inhibitors of Kinase-Glo firefly luciferase; Q27757; Kinase-Glo luciferase, ATP luminescence, 8 min; Potency, µM (doses to about 38.3 µM), inactives show at the highest dose activity change, negative = inhibition, actives largely listed as inhibitors; actives 0.28% (n = 200,000); AID 1379; also: % is scaled to controls: 0 for no effect and ±100 for the full control effect; nearly all actives have a fitted effect of over 60% in size
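Substrate mix (final 50 mM imidazole pH 7.2, 50 mM KCl, 7 mM MgCl2, 10 uM ATP, 0.01% Tween 20, 0.05% BSA) plus pin-tool compound, then Kinase-Glo detection mix; 8 min ambient, luminescence read.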
* hit, by the source's call; ? = inconclusive; · = not tested or not shown; [ ] = remark or other dose. Rows were chosen to be rich in hits. Some 7.4% of all compounds tested hit in one or more screens of this group. Calls follow the shape of the dose curve; as a rule, active = well fitted curve in the direction sought with a large enough effect; inconclusive = small, poorly fitted or top-dose-only effect, or another doubt; inactive = no such curve, though single readings can be large; an effect the other way counts as inactive or inconclusive. Potency is read from the fitted curve at half-maximal effect.

SMILES | Rab9 prom act | NPC1 prom act | SMN2 splice enh | FLuc modulator | ELG1 genotoxic | Luc counter
COc1cc(/C=C2/C(=O)NN(c3cccc(F)c3)C2=O)ccc1OC(=O)c1ccco1 | 0.7% | 4.8% | -13.1% | 23.9µM* | 12.0% | -1.4%
Cc1ccc(NC(=S)N2CCC(c3ccc(C)cc3)C2)cc1 (configuration not stated) | ? | 26.5% | · | 15.1µM* | ? | ·
CC(=O)Oc1cc2c(c(C)c1OC(C)=O)CC=C1[C@]3(C)CC[C@]4(C)CC[C@@](C)(C(=O)O)CC4[C@]3(C)CC[C@]12C (some centres not stated) | · | · | -82.4% | · | · | -3.2%
CC(=O)c1cccc(Nc2nn(-c3ccc(OC(F)(F)F)cc3)nc2C(C)=O)c1 | · | · | -9.1% | 6.01µM* | · | ·
C=CCc1ccc(OCC(O)COCC)c(OC)c1 (configuration not stated) | ? | ? | 12.6µM* | 19µM* | 18.4µM* | -4.1%
Cc1ccc(NC(=O)N2CCC(CN3CCCCCC3)CC2)c(Cl)c1 | · | · | · | 2.3% | · | ·
CC(C)(C)C(=O)O/N=C(\N)c1ccc(-c2csnn2)cc1 | 4.47µM* | 2.82µM* | · | 7.57µM* | ? | ·
CNC(=O)COc1ccc(C=O)cc1OC | -8.5% | -1.2% | -35.4% | 0.5% | 3.2% | -3.2%
Cn1cccc1CNC(=O)Nc1ccc(Cl)cc1 | 3.55µM* | ? | ? | 13.5µM* | ? | -5.2%
Cc1ccc(NC(=O)CC(C)S(=O)(=O)c2ccc3c(c2)NC(=O)CO3)c(C)c1 (configuration not stated) | · | · | · | -2.1% | · | ·
Cc1nc(Nc2ccccc2)sc1-c1ccccc1 | 0.398µM* | 1.26µM* | · | 0.338µM* | ? | ·
Cc1ccc(C2=NN(S(C)(=O)=O)C(c3ccc4c(c3)OCO4)C2)cc1 (configuration not stated) | 2.51µM* | 3.55µM* | 17.8µM* | 1.69µM* | 5.17µM* | -8.6%
CN(C)c1ccc(-c2cc(O)c3ncccc3c2)cc1 | -1.7% | -6.9% | · | 15.1µM* | 16.4µM* | ·
Cc1nnc(Sc2nc3ccccc3o2)c2ccccc12 | -0.3% | -5.0% | · | 19µM* | 15.0% | 0.3%
COc1ccc(OC)c(/C=N/NC(=O)c2[nH]nc3c2CCc2ccccc2-3)c1 | -3.8% | 2.2% | 1.7% | 9.4% | -1.0% | 2.8%
COC(=O)c1cc(OC)c(OC)cc1NC(=O)c1ccc2c(c1)CCN2S(=O)(=O)c1ccccc1 | · | · | 0.0% | -1.3% | · | ·
CC(C)NC(=O)c1[nH]nc2c1CCc1ccccc1-2 | 3.55µM* | ? | · | 19µM* | ? | ·
c1cnc(SCCOc2ccc3c(c2)CCC3)nc1 | 1.58µM* | 2.82µM* | 12.6µM* | 1.69µM* | 4.61µM* | -2.4%
O=C(Nc1ccc(-c2cn3c(n2)SCC3)cc1)c1ccco1 | 0.891µM* | 2.51µM* | · | 8.49µM* | ? | ·
O=C(Nc1nccs1)c1ccc(N2CCOCC2)c([N+](=O)[O-])c1 | 2.24µM* | 1.78µM* | · | 12µM* | ? | ·
Cc1nn(-c2ccccc2)c(C)c1/C=N/NC(=O)c1cccs1 | ? | ? | 17.8µM* | 8.49µM* | ? | 0.7%
Cc1cccc(NC(c2nnc(-c3ccccc3)o2)c2ccc(F)cc2Cl)c1C (configuration not stated) | · | · | · | -7.3% | · | ·
NC(CSS(=O)(=O)O)=N[C@@H]1C[C@H]2CC[C@@H]1C2 | · | · | -8.0%[9.22 µM] | · | · | -3.7%[7.66 µM]
C(=N\Nc1nc(Nc2ccccc2)nc(N2CCCCC2)n1)/c1ccco1 | 25.7% | 4.7% | · | 6.01µM* | -11.0% | 0.2%
Cc1ccc(-c2cc(C(=O)NCc3cccs3)no2)cc1 | 2µM* | ? | 22.3% | -10.2% | ? | 2.2%
SMILES | Rab9 prom act | NPC1 prom act | SMN2 splice enh | FLuc modulator | ELG1 genotoxic | Luc counter
Cc1ccc2nc(-c3cc(NC(=O)/C=C/c4ccccc4)ccc3Cl)oc2c1 | · | · | 7.6% | ? | · | ·
COc1ccc(NC(=O)c2cc(-c3cc(C)ccc3O)n[nH]2)cc1Cl | -0.2% | 9.3% | -6.8% | -3.6% | -1.3% | -1.1%
CCN1CCN(Cc2nc3cc(NC(=O)c4ccccc4[N+](=O)[O-])ccc3n2CC)CC1 | · | · | · | -4.7% | · | ·
COc1cccc(CC(=O)N2CCc3nc(-c4ccc(OC)cc4C)c4c(c3C2)CO[C@@H](c2ccccc2)C4)c1 | · | · | 3.9%[9.22 µM] | · | · | -3.6%[7.66 µM]
Cc1cc(=O)oc2ccc(OCC(=O)NCc3ccco3)cc12 | 0.7% | 0.0% | 6.4% | 0.8% | -0.7% | -1.7%
CC(C)COc1ncnc2c1sc1nc3c(cc12)COC(C)(C)C3 | 3.16µM* | 3.98µM* | · | 23.9µM* | ? | ·
Cc1ccc(C(=O)NCCOc2ccc(Cl)cc2)cc1 | 18.5% | ? | · | 23.9µM* | ? | ·
COc1cccc2oc(-c3ccco3)cc(=O)c12 | ? | ? | 15.8µM* | 15.1µM* | ? | -24.0%
O=C(O)CCC(=O)N1CCN(c2ccccn2)CC1 | 10.0% | -2.0% | 1.8% | 3.3% | -1.3% | -2.8%
O=C(c1cccs1)N1CCC(c2ccccc2)C1 (configuration not stated) | 2.82µM* | 3.16µM* | 15.8µM* | 21.3µM* | 18.4µM* | -7.7%
Cn1c(SCn2nnc3ccccc3c2=O)nc2ccccc2c1=O | -13.7% | -6.3% | -24.1% | -7.9% | 2.2% | 1.3%
O=C(CCCc1ccccc1)Nc1ccc(Br)cc1F | 24.7% | ? | · | ? | ? | ·
CC(C)c1nn2c(=O)cc(COC(=O)c3ccccc3NC(=O)c3cccc(Cl)c3)nc2s1 | · | · | · | -1.4% | · | ·
COc1ccc2cc3cc(C(=O)N4CCN(c5ccccc5)CC4)oc3nc2c1 | -1.1% | -1.4% | -41.1% | ? | -0.9% | -4.9%
Cc1ccc(C(=O)NCC(=O)OCC(=O)c2cc(C)n(Cc3ccco3)c2C)cc1 | -2.6% | -1.3% | · | 23.9µM* | 6.0% | ·
O=C(N/N=C/c1ccco1)c1ccncc1 | -3.4% | 1.2% | -8.7% | -5.0% | 4.6% | -5.5%
CNc1ccc(O)cc1 | · | · | 8.0% | · | · | ·
CCc1ccc(OCC(=O)O/N=C(\N)c2ccncc2)c(Br)c1 | 2µM* | 3.16µM* | · | 7.57µM* | ? | ·
CSc1ncccc1-c1nc2ccccc2[nH]1 | 25.0% | 19.3% | -0.6% | 21.3µM* | 11.0% | -9.3%
COc1ccc(OCC(=O)N/N=C/C=C/c2ccccc2)cc1 | -4.2% | 0.7% | 9.2% | 4.78µM* | 7.4% | -4.6%
CNC(=O)/C(C#N)=C/c1ccc(-c2nc3ccccc3s2)o1 | 1.41µM* | 2.82µM* | · | ? | ? | ·

High-throughput results as filed in PubChem BioAssay.
